# Measurements from PubChem BioAssay (NCATS).
# Inconclusive results are not listed. The source made the active and inactive calls. Calls follow the shape of the dose curve; as a rule, active = well fitted inhibition curve with a large enough effect; inconclusive = small, poorly fitted or top-dose-only effect, or effect the other way; inactive = flat fitted curve, though single readings scatter.
# Assay: qHTS for Inhibitors of Plasmodium falciparum (CP250) proliferation (AID 504320)
# Settings: P. falciparum CP250 in erythrocytes, SYBR Green DNA, 72 h; series mostly up to 6.7 µM; activity change, negative = inhibition: at the top concentration
# From the text: Plasmodium falciparum is a virulent malarial parasite that kills 1-2 million people worldwide each year. Malaria not only inflicts tremendous suffering and morbidity on the human population, but has dramatically influenced the course of civilization with profound sociological and economic implications (Shah, S. 2010). Transmitted by mosquitoes, the sporozoite form of the parasite enters the blood stream to infect hepatocytes, where they become merozoites that infect red blood cells (erythrocytes). Within erythrocytes, merozoites begin a […] cycle of growth and division, after which the parasite is released to infect new red blood cells. Gametocytes, which form within erythrocytes as well, circulate in the bloodstream and are ingested by the mosquito, thereby completing the life cycle (see CDC website). To profile malarial lines for differential chemical responses and to identify inhibitors of malarial growth, an assay that measures P. falciparum growth and replication within erythrocytes was employed. This assay uses a DNA binding fluorescent dye (SYBR Green) to detect parasite DNA following cell lysis. Because mature erythrocytes lack DNA, only Plasmodium-derived DNA is detected. The P. falciparum line cp250, derived from a malarial isolate from Cambodia, (Mu, J., et al. 2010) was added to the panel of lines, Dd2, HB3, 7G8 and GB4 in this study. Laboratory of Assay Development and Screening Technology [ADST] and NIH Chemical Genomics Center [NCGC] Boston University, Chemistry Department, Center for Chemical Methodology and Library Development [CMLD-BU] NIH National Institute of Allergy and Infectious Diseases [NIAID]
# ADST Assay Protocol Summary: The 1536-well SYBR Green viability assay was based on the method of Bennett et al (2004) and described previously in 1536-well format (Yuan J., et al. 2009). For screening 3 ul culture medium was dispensed into 1536 well black clear bottom plates (Aurora Biotechnologies) using a Multidrop Combi (Thermo Fisher Scientific Inc.), 23 nL compounds in DMSO were added by a pin transfer (Cleveland, P.H. and Koutz, P.J, 2005) using a pin tool-based delivery system (Kalypsys), and 5 ul of erythrocytes infected with P. falciparum one of five lines (cp250, Dd2, HB3, 7G8 or GB4, 0.3% parasitemia, 2.5% hematocrit final concentration) were added. The plates were incubated at 37C in a humidified incubator in 5% CO2 for 72 h, and 2 ul lysis buffer (20 mM Tris HCl, 10 mM EDTA, 0.16% saponin, 1.6% triton X, 10X SYBR Green I (supplied as 10,000X final concentration by Invitrogen) was added to each well. The plates were mixed for 25 sec with gentle shaking and incubated overnight at room temperature in the dark. The following morning, fluorescence intensity at 485(14) nm excitation and 535(25) nm emission wavelengths was measured on an EnVision (Perkin Elmer) plate reader. Plate reads were normalized relative to the control inhibitor (0.29 uM artemisinin) and vehicle (DMSO) wells present on each plate and then corrected by an algorithm using vehicle-only control plates at the beginning and end of the compound plate stack. References Shah, S. (2010). The Fever: how malaria has ruled humankind for 500,000 years. New York, Sarah Crichton Books. CDC web site, http://www.cdc.gov/malaria/about/biology/index.html Mu, J., Myers, R.A., Jiang, H., Liu, S., Ricklefs, S., Waisberg, M., Chotivanich, K., Wilairatana, P., Krudsood, S., White, N.J., et Plasmodium falciparum genome-wide scans for positive selection, recombination hot spots and resistance to antimalarial drugs Nature Genetics 2010, 42, pp 268-271 Bennett TN, Paguio, M., Gligorijevic, B., Seudieu, C., Kosar, A. D., Davidson, E., and Roepe, P. D. Novel, rapid, and inexpensive cell-based quantification of antimalarial drug efficacy Antimicrobial Agents Chemother. 2004, 48(5): pp 1807-10 Yuan J, Johnson RL, Huang RL, Wichterman J, Jiang HY, Hayton K, Fidock DA, Wellems TE, Inglese J, Austin CP, Su XZ. […]
# Potency is read from the fitted curve at half-maximal effect.
Structure (SMILES),Potency,"activity change, negative = inhibition"
C[C@H]1Cc2c(-c3ccccc3)nc3c(c2CO1)CN(C(=O)Nc1cccc(C#N)c1)CC3,inactive,
CCN1C(=NCc2ccco2)N[C@@H](CCc2ccccc2)[C@H](C(=O)OC)[C@H]1C,,3.34% (inactive)
C[C@H]1Cc2c(-c3ccccc3)nc3c(c2CO1)CN(C(=O)c1cccnc1)CC3,inactive,
C=CCOC(=O)N[C@@H](Cc1ccccc1)C(C(=O)OC)=C(C)NCc1ccccc1,,0.0046% (inactive)
COc1ccc2c(c1)O[C@@H](c1cccc(C(F)(F)F)c1)[C@H](O)C2=O,inactive,
COc1cccc([C@H]2Oc3ccc(OC)cc3C(=NO[C@@H](C)c3cn([C@H](CO)Cc4ccccc4)nn3)[C@H]2O)c1,,0.205% (inactive)
COC(=O)[C@H]1[C@@H](c2ccccc2)NC(=O)O[C@@H]1C,,-3.04% (inactive)
C[C@@H]1[C@@H](c2ccccc2)Cc2nc3ccccc3nc2C[C@H]1C(=O)N1CCCC1,,6.36% (inactive)
COc1ccc(-c2nc3c(c4c2C[C@H](c2ccccc2)OC4)CN(C(=O)N[C@@H](C)C(=O)OC(C)C)CC3)c(C)c1,,-19% (inactive)
C[C@]12C[C@@](C)(C=C1C=Cc1ccccc1)C(=O)C[C@H]2c1ccccc1,,5.48% (inactive)
CC(=O)OC[C@H]1O[C@H](CC=NO[C@@H](C)CN2CCCc3nc(C)c(C)cc32)C=C[C@@H]1OC(C)=O,,0.969% (inactive)
C#CCCCON=C1C[C@@H](O)[C@@H](O)[C@@H]2[C@H]3C(=O)N(C(C)(C)C)C(=O)[C@@H]3CC[C@H]12,,0.111% (inactive)
Cc1ccc(S(=O)(=O)n2c3ccccc3c3nnc(C(=O)c4ccccc4)nc32)cc1,,3.07% (inactive)
COC(=O)C=P(c1ccccc1)(c1ccccc1)c1ccccc1,,4.28% (inactive)
COc1ccc(NC(=O)N2CCc3nc(-c4ccc(OC)cc4C)c4c(c3C2)CO[C@@H](c2ccccc2)C4)cc1,inactive,
C=CCOC(=O)C(C(C)=O)[C@@H](NC(=O)OC)c1cccc(C)c1 (stereo not given in full),,1.62% (inactive)
CCOC(=O)CN1C(=O)[C@@]2(CC(C)=CC[C@@H](COc3ccccc3)O2)c2ccccc21,,4.21% (inactive)
C=CCOC(=O)N[C@H](C(C(=O)OC)=C(C)NCc1ccccc1)c1ccc2c(c1)OCO2,,5.66% (inactive)
CCCC[C@]12Cc3cc(OC)c(OC)cc3[C@H](O1)C1=C(CC3(CCCCC3)OC1=O)O2,,-3.49% (inactive)
C[C@@H]1C[C@](C)(C(=O)c2ccco2)C=C1c1ccco1,,6.44% (inactive)

Structure (SMILES),Potency,"activity change, negative = inhibition"
COC(=O)NC(C(=O)OC)(C(=O)OC)c1ccccc1,,-2.41% (inactive)
COc1cc2c(cc1OC)[C@@H]1O[C@](c3ccsc3)(C2)Oc2cc(-c3ccccc3)oc(=O)c21,inactive,
C=C(C(C)=O)C(O)c1cccc(OC)c1 (stereo not given),,1.88% (inactive)
CCN1C(=O)NC(c2ccc(Br)cc2)C(C(C)=O)=C1C (stereo not given),inactive,
C=C1C2c3ccccc3C(CC2(C)O[Si](C)(C)C)N1C(=O)OC (stereo not given),inactive,
C=CCN1c2ccccc2[C@]23CCC(=O)N(CCCOC(C)C)C2=NC(C(=O)OC)=C(C(=O)OC)[C@H]13,,7.32% (inactive)
COc1cc2c(cc1OC)[C@@H]1O[C@](CCCCN3C(=O)c4ccccc4C3=O)(C2)Oc2cc(C)n(Cc3ccccc3)c(=O)c21,1690 nM (active),
C[C@@H]1NC(=O)[C@@H](C)COC(=O)[C@H](C)NC(=O)[C@@H](C)COC1=O,,-2.29% (inactive)
CCOC(=O)C1=NO[C@@]2(C=C(Br)C(=O)[C@H]3O[C@H]32)C1,,1.37% (inactive)
CC1(OC(=O)c2cnc3ccccc3n2)C(=O)C=C2C=C(C3CC3)OC=C2C1=O (stereo not given),,3.11% (inactive)
CC1=C[C@@H](COc2ccccc2)O[C@@]2(C1)C(=O)N(Cc1ccccc1)c1ccccc12,,-9.96% (inactive)
COC(=O)C1=C(C(=O)OC)[C@@H]2N(C)c3ccccc3[C@@]23C[C@@H](C(=O)OC)N(C(=O)NC(C)(C)C)C3=N1,,5.47% (inactive)
COC(=O)N[C@@H](C=Cc1ccccc1)[C@@H](C)[N+](=O)[O-],,5.53% (inactive)
CCN1C(=NCCc2cccnc2)N[C@H](CCc2ccccc2)[C@H](C(=O)OC)[C@H]1C,,0.586% (inactive)
C=C(C)C(=O)C=Cc1ccc(Br)cc1,,8.16% (inactive)
CCc1cc2c(nc1CC)CCN(CCC(C)=NOC[C@@H](O)COCc1ccco1)C2,,3.45% (inactive)
COC[C@@H](O)[C@H]1OCc2cc(OC)ccc2[C@H]1C=Cc1ccccc1,,-1.72% (inactive)
O=C(NC(CC1=CCCCC1)c1ccc2c(c1)OCO2)C(F)(F)F (stereo not given),,0.487% (inactive)
OC[C@H]1O[C@H](C#Cc2ccccc2)C=C[C@@H]1O,,-0.72% (inactive)
CCCC[C@]12Cc3c(ccc4ccccc34)[C@H](O1)c1c(cc(C)oc1=O)O2,,2.05% (inactive)
